Values joined by “and” are separate entries in the source; they are usually repeats but may differ in a detail not shown here. Identical values can stand only once. Results filed as inconclusive are left out. Active and inactive are the calls of the source.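 How the source made its calls, unless noted: active means mean z-score across replicates of 1.96 or higher in either the MELAS or the Rieske mutant cell line; inactive means the rest.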
How the values were obtained:
[1] = Wnt pathway potentiators raising nuclear beta-catenin – imaging, WNT3A-conditioned medium, mouse C2C12, NPC library, primary screen (AID 1117326; in the data active means nuclear beta-catenin stimulation mostly above about 4.2%, no sharp cut-off; inactive means mostly below about 10%; further: reference of the scale not given here); details: stronger effect = higher value
[2] = stimulators of insulin release from INS-1E, primary screen, cell-based, 5 mM glucose, NPC library (AID 1117329;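 active means compound raises insulin release from rat beta cells at 5 mM glucose, no numeric limit stated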; further: reference of the scale not given here); details: rat INS-1E insulin secretion, at 10 µM, stronger effect = higher value
[3] = growth inhibition of GSK3B-pretreated HCT116 cells – cell-based, CellTiter-Glo, 0.2 to 20 µM (AID 1117336;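 active means compounds lowering colon cancer cell viability after pretreatment blocking the GSK3B kinase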); details: HCT116 viability after GSK3B inhibitor, at 20 µM, stronger effect = higher value
[4] = inhibition of endothelial tube formation, primary screen, imaging, VEGF stimulated, CD31 staining, tube area, NPC library (AID 1117340;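 active means compound that reduces growth-factor-driven endothelial tube area in a mixed cell culture, no cutoff stated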); details: VEGF-stimulated ADSC/ECFC co-culture, at 10 µM, stronger effect = higher value
[5] = GLP1 release stimulators, primary, NCI-H716, NPC library (AID 1117341;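 active means compound raises GLP1 secretion from the human gut endocrine cells, with no numeric limit stated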; further: reference of the scale not given here); details: NCI-H716 cells, at 10 µM, stronger effect = higher value
[6] = HCT116 colon cancer cell growth inhibition, primary screen, CellTiter-Glo luminescence, NPC library (AID 1117342;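 active means compounds that lower survival of HCT116 colon cancer cells in the luminescence readout, no numeric limit stated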); details: at 20 µM (top of the series)
[7] = reduced SW480 viability measured with CellTiter-Glo, NPC library, primary (AID 1117343;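 active means compounds that lower viability of the colon cancer cells in the luminescence readout, with no numeric limit stated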); details: CellTiter-Glo luminescence; at 20 µM (top of the series) unless noted
[8] = NPC library primary testing for decreased DLD-1 cell viability via CellTiter-Glo (AID 1117346;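 active means compounds that lower survival of DLD-1 colon cancer cells in the luminescence readout, no cutoff given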); details: DLD-1 viability, CellTiter-Glo luminescence; at 20 µM (top of the series)
[9] = viability loss in pontine glioma line – cell-based, JHH-DIPG-1, MIPE4.0, CellTiter-Glo, qHTS, dose response (AID 1347062; cut-off not given, nearly all actives have AC50 up to about 27 µM;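 on AC50: cells exposed to compound for two days before readout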); details: JHH-DIPG-1 viability, CellTiter-Glo ATP luminescence
[10] = viability loss in pontine glioma line – cell-based, SU-DIPG-IV, MIPE4.0, CellTiter-Glo, qHTS, dose response (AID 1347063; cut-off not given, nearly all actives have AC50 up to about 30 µM;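 further: compound exposure lasted 48 hours before the viability readout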); details: CellTiter-Glo ATP luminescence
[11] = MELAS cybrid and Rieske KO viability enhancers – cell-based, MELAS cybrids, Rieske KO mouse fibroblasts, CellTiter-Glo, primary screen (AID 1508586); details: low glucose;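 further: z relative to plate mean and SD of compound and empty wells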
[12] = P. berghei load reduction in hepatocytes – cell-based, HepG2, luciferase luminescence, HepG2 viability, primary screen (AID 624349; in the data active means parasite load remaining mostly below about 12%, no sharp cut-off; inactive means mostly above about 10%;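 further: 100% = mean of DMSO negative control wells on the same plate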); details: P. berghei liver stage in HepG2, luciferase luminescence, concentration not given here; parasite load remaining: stronger effect = lower value; viability: measured here: HepG2 viability without parasites
[13] = viability loss with induced miR-34 in A549 – imaging, A549 dox-inducible miR-34, nuclei and caspase counts, primary screen (AID 1347080;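 active means compounds whose cell count with miR-34 switched on is under 0.7 times the count with it off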); details: A549 miR-34 inducible, Hoechst nuclei count, 48 h
[14] = galactose survival enhancers in mitochondrial complex I cybrids – cell-based, galactose medium, ATP luminescence, primary screen (AID 1645843;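 active means z-score of at least 1.8 in each of two replicates, scored against plate mean and spread of sample wells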;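 further: positive z means more ATP and so rescue of galactose-driven cybrid death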); details: complex I mutant cybrid cells, 72 h, stronger effect = higher value
[15] = biological target: NAD(+) hydrolase SARM1 (Homo sapiens) (UniProt Q6SZW1); assay: blocking NAD cleavage by SARM1 SAM-TIR – cell lysate, NAD-Glo luminescence (AID 1508614;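 active means compound whose remaining NAD level is above about 45 nM, limit read from the data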); details: SAM-TIR HEK293T lysate NADase, at 1 µM, stronger effect = higher value
Chain of NAD(+) hydrolase SARM1 (Homo sapiens) (Q6SZW1 whole entry, looked up): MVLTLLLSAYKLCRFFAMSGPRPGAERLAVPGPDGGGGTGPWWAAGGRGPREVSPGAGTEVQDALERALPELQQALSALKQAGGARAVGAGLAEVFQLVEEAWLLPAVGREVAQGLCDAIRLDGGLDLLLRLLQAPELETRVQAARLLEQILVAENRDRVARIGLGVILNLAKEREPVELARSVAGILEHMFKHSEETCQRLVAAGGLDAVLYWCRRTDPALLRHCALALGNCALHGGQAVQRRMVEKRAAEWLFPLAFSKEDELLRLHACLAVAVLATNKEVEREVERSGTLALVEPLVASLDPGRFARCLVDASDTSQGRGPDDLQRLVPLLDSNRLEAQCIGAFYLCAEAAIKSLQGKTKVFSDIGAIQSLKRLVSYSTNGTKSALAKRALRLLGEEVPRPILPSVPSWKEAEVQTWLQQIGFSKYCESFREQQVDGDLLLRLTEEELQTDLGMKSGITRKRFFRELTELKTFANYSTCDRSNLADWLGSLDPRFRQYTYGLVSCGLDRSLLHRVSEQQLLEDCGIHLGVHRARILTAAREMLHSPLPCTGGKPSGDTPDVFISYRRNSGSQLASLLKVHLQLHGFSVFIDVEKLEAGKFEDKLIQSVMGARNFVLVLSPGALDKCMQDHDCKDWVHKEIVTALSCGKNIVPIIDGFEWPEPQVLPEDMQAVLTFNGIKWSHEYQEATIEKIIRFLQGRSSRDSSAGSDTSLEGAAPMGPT

[16] = MELAS cybrid survival, CellTiter-Glo 48 h, stronger effect = higher value
[17] = Rieske KO mouse fibroblast survival, CellTiter-Glo 72 h

CN(c1nccc(=O)[nH]1)C1CCN(c2nc3ccccc3n2Cc2ccc(F)cc2)CC1
0.258: z-score [11, 17]
-0.5%: nuclear beta-catenin stimulation ([1]; stimulation, at 2 µM)
inactive: nuclear beta-catenin stimulation ([1]; at 10 µM) -1.9% | insulin secretion stimulation [2] 4.3% | viability decrease [3] -6.8% | tube area decrease [4] 10.5% | GLP1 secretion stimulation [5] -3% | inhibition of viability [6] 26.2% | viability decrease (inhibition) [7] 9.6% | viability decrease (inhibition) [8] -5.1% | outcome [9] | outcome [10] | z-score [11, 16] 0.306

Cc1c(C)c2c(c(C)c1O)CCC(C)(COc1ccc(CC3SC(=O)NC3=O)cc1)O2 (stereo unspecified)
6090 and 11900 and 7450: cell count ([13]; measured here: total cells with miR-34 induction, stronger effect = lower value)
inactive: parasite load remaining [12] 65.9% and 36.4% | nuclear beta-catenin stimulation ([1]; at 10 µM) 1.2% | insulin secretion stimulation [2] 1.4% | GLP1 secretion stimulation [5] 11.9% | outcome [9] | fold change ([13]; stronger effect = lower value, cell number ratio, induced over uninduced) 1.09 and 0.933 and 0.824 | z-score [11, 16] -0.456 and 0.16 | z-score [14] 0.175
active: viability decrease [3] 88.4% | tube area decrease [4] 99.4% | inhibition of viability [6] 55.4% | viability decrease (inhibition) [7] 110% | viability decrease (inhibition) [8] 101%
207% and 95%: viability [12]
0.0968 and -0.894: z-score [11, 17]
5600 and 12700 and 9040: cell count ([13]; measured here: total cells without miR-34 induction)
0.891 and 4.13 and 1.35: fold change ([13]; measured here: relative caspase fold change +Dox/-Dox)
10.4%: nuclear beta-catenin stimulation ([1]; stimulation, at 2 µM)

COC(=O)C1=C(C)NC(C)=C(C(=O)OCCN2CCN(C(c3ccccc3)c3ccccc3)CC2)C1c1cccc([N+](=O)[O-])c1 (stereo unspecified)
active: viability decrease [3] 52.2% | tube area decrease [4] 106% | inhibition of viability [6] 78.5% | viability decrease (inhibition) [7] 135% | viability decrease (inhibition) [8] 96.4%
inactive: parasite load remaining [12] 20.2% | nuclear beta-catenin stimulation ([1]; at 10 µM) 7.1% | insulin secretion stimulation [2] -1.1% | GLP1 secretion stimulation [5] -1.8% | outcome [9] | outcome [10] | z-score [11, 16] -0.211 and -0.214 and 0.218 | remaining NAD [15] 10 nM | z-score [14] -1.36
1.09 and 0.891 and 0.572: z-score [11, 17]
100%: viability [12]
1.4%: nuclear beta-catenin stimulation ([1]; stimulation, at 2 µM)

CC=CC1=C(C(=O)O)N2C(=O)[C@@H](NC(=O)[C@H](N)c3ccc(O)cc3)[C@H]2SC1
inactive: nuclear beta-catenin stimulation ([1]; at 10 µM) 1% | insulin secretion stimulation [2] -0.3% | viability decrease [3] 4.9% | tube area decrease [4] -8.9% | GLP1 secretion stimulation [5] -4% | inhibition of viability [6] 41.6% | viability decrease (inhibition) [7] 45.4% | viability decrease (inhibition) [8] 33.9% | outcome [9] | outcome [10]
2.9%: nuclear beta-catenin stimulation ([1]; stimulation, at 2 µM)

CCCCCCOC(=O)NC(=N)c1ccc(NCc2nc3cc(C(=O)N(CCC(=O)OCC)c4ccccn4)ccc3n2C)cc1
2.3%: nuclear beta-catenin stimulation ([1]; stimulation, at 2 µM)
active: viability decrease [3] 78.3% | inhibition of viability [6] 118% | viability decrease (inhibition) [7] 155% | viability decrease (inhibition) [8] 102% | AC50 [9] 26.4 µM
inactive: nuclear beta-catenin stimulation ([1]; at 10 µM) 2.7% | insulin secretion stimulation [2] 0.9% | tube area decrease [4] -1.4% | GLP1 secretion stimulation [5] -2.6% | outcome [10]

— PubChem BioAssay
